For 9 compounds, Potency and outcome results are on record in PubChem BioAssay (Tox21).

Records with an inconclusive call do not appear. The source made the active and inactive calls. Unless noted, calls come from the whole dose curve; as a rule, active = well fitted curve in the direction sought with a large enough effect in the repeat runs; inconclusive = weak or mixed curves; inactive = no such curve, though single readings can be large; an effect the other way counts as inactive or inconclusive.

The nature of assay [1]: qHTS assay to identify small molecule antagonists of the thyroid receptor (TR) signaling pathway - cell viability counter screen (AID 743064). Note: nearly all actives have a fitted effect of over 50% in size. Note: potency is the fitted concentration of half-maximal effect. In a few lines: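 GH3.TRE-Luc cells, 4 h pre-plating; cpd + T3 1 nM final; 37 °C 23.5 h; CellTiter-Fluor 30 min; fluorescence read.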
For orientation: qHTS replaces the single test concentration by a dilution series.

Assay [2] can be described thus: qHTS assay to identify small molecule antagonists of the thyroid receptor (TR) signaling pathway (AID 743065). Note: nearly all actives have a fitted effect of over 55% in size. Note: potency is the fitted concentration of half-maximal effect. In outline:
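GH3.TRE-Luc rat pituitary cells carrying two TR response elements driving luciferase were plated for 4 h, given compound plus 1 nM T3 (final), and incubated 23.5 h at 37 C. ONE-Glo luminescence measured reporter inhibition; CellTiter-Fluor fluorescence tracked cytotoxicity.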

In assay [3] the test system is thyroid hormone receptor (rat, GH3 cells). The experiment in a line: qHTS assay to identify small molecule agonists of the thyroid receptor (TR) signaling pathway (AID 743066; calls by dose curve).
Assay [4] is described as follows: qHTS assay to identify small molecule antagonists of the estrogen receptor alpha (ER-alpha) signaling pathway - cell viability counter screen (AID 743074; calls by dose curve;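 note: HEK293 cells carrying ER-alpha-UAS-bla reporter stimulated with 17beta-estradiol; nearly all actives have a fitted effect of over 45% in size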).
For assay [5], the target named is Estrogen receptor (Homo sapiens) (UniProt P03372). The experiment in a line: qHTS assay to identify small molecule agonists of the estrogen receptor alpha (ER-alpha) signaling pathway (AID 743075; calls by dose curve;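 note: HEK293 GripTite cells with ER-alpha and UAS-driven beta-lactamase reporter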).
Assay [6] has the same target. The experiment in a line: qHTS assay to identify small molecule agonists of the estrogen receptor alpha (ER-alpha) signaling pathway using the BG1 cell line (AID 743079). Note: nearly all actives have a fitted effect of over 20% in size. Note: potency is the fitted concentration of half-maximal effect. To be noted: BG1Luc4E2 cells, ERE-luciferase agonist, 22 h; activation: at 70.3 µM (top of the series).
A short description of assay [7]: qHTS assay to identify small molecule antagonists of the estrogen receptor alpha (ER-alpha) signaling pathway using the BG1 cell line - cell viability counter screen (AID 743081).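 Note: compound given together with 17beta-estradiol as the ER stimulus; nearly all actives have a fitted effect of over 45% in size.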 Note: potency is the fitted concentration of half-maximal effect.
The target in a further assay is Aromatase (Homo sapiens) (UniProt P11511). The assay can be described thus: qHTS assay to identify aromatase inhibitors (AID 743083). Note: nearly all actives have a fitted effect of over 55% in size. Note: potency is the fitted concentration of half-maximal effect.
The target of assay [8] is Aryl hydrocarbon receptor (Homo sapiens) (UniProt P35869). The assay can be described thus: qHTS assay to identify small molecule that activate the aryl hydrocarbon receptor (AhR) signaling pathway (AID 743085).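 For activation: HG2L7.5c1 human HepG2 liver cells with stably integrated DRE-driven firefly reporter.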 Note: nearly all actives have a fitted effect of over 15% in size. Note: potency is the fitted concentration of half-maximal effect. In a few lines:
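Luminescence read-out: ONE-Glo reagent, 30 min at room temperature, in HG2L7.5c1 HepG2 reporter cells treated 24 h at 37C. Viability was measured beforehand by CellTiter-Fluor fluorescence after 30 min at 37C.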

Assay [9] is described as follows: qHTS assay to identify small molecule that activate the aryl hydrocarbon receptor (AhR) signaling pathway - cell viability counter screen (AID 743086).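 Note: HepG2 liver cells carrying the AhR DRE luciferase reporter; nearly all actives have a fitted effect of over 45% in size.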 In a few lines: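 HepG2-AhR-luc (HG2L7.5c1) cells, 4000/well, were preincubated 5 h at 37C, exposed to compound in qHTS format for 24 hr at 37C, then given CellTiter-Fluor for 30 min; viability was read as fluorescence in the reporter wells.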

Assay [10] has as its target Peroxisome proliferator-activated receptor gamma (Homo sapiens) (UniProt P37231). The experiment in a line: qHTS assay to identify small molecule agonists of the peroxisome proliferator-activated receptor gamma (PPARg) signaling pathway (AID 743094; active = well fitted activation curve with a large enough effect in the signal ratio in the repeat runs, not every such curve was filed as active; the % refers to the signal ratio). In outline:
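Reporter activation was scored by fluorescence of cleaved LiveBLAzer B/G substrate (1 h, room temperature) in PPARg-bla HEK293H cells previously treated 17 h at 37C with DMSO-dissolved compounds.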

For assay [11] the target is unchanged. The assay can be described thus: qHTS assay to identify small molecule antagonists of the peroxisome proliferator-activated receptor gamma (PPARg) signaling pathway (AID 743191; calls by dose curve; note: nearly all actives have a fitted effect of over 30% in size). In a few lines: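 GeneBLAzer PPARg UAS-bla HEK293H cells carrying a UAS-driven beta-lactamase reporter were plated at 3000 cells/well, preincubated 5 h at 37C, then given compound for 17 h at 37C; LiveBLAzer B/G FRET substrate was read after 1 h at room temperature.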

Assay [12] can be described thus: qHTS assay to identify small molecule antagonists of the peroxisome proliferator-activated receptor gamma (PPARg) signaling pathway - cell viability counter screen (AID 743194). Note: nearly all actives have a fitted effect of over 55% in size. Note: potency is the fitted concentration of half-maximal effect. In outline: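 PPARg-UAS-bla HEK293H cells were plated, rested 5 h at 37 C, then treated with compounds plus rosiglitazone (50 nM final) for 17 h at 37 C; viability was then read by CellTiter-Glo luminescence after 30 min at room temperature.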

Assay [13] is described as follows: qHTS assay for small molecule agonists of the antioxidant response element (ARE) signaling pathway (AID 743202; active = well fitted activation curve with a large enough effect in the signal ratio in the repeat runs, not every such curve was filed as active; the % refers to the signal ratio; note: potency is the fitted concentration of half-maximal effect). In outline: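 Following a 16 h, 37 C exposure of reporter HepG2 cells (ARE-driven beta-lactamase, 2,000 cells/well) to compounds, FRET substrate was applied for 2 h at room temperature and fluorescence intensity recorded.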
A short description of assay [14]: qHTS assay for small molecule agonists of the antioxidant response element (ARE) signaling pathway - cell viability counter screen (AID 743203; calls by dose curve; note: nearly all actives have a fitted effect of over 55% in size). In outline:
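Viability counter screen: stably transfected ARE-bla HepG2 line, 16 hrs compound exposure at 37C/5% CO2, ATP-based CellTiter-Glo luminescence measured in the reporter wells.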

Assay [15] is described as follows: qHTS assay for small molecule activators of the heat shock response signaling pathway - cell viability counter screen (AID 743209). Note: nearly all actives have a fitted effect of over 50% in size. Note: potency is the fitted concentration of half-maximal effect. In outline: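 Viability of HSE-bla HeLa cells is measured with CellTiter-Glo in the wells already used for the reporter read. Compound exposure lasts 5 h at 37 C, and luminescence is read after 30 min at room temperature.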
Assay [16] in a line: qHTS assay for small molecule activators of the heat shock response signaling pathway (AID 743210; active = well fitted activation curve with a large enough effect in the signal ratio in the repeat runs, with a control signal flat, not every such curve was filed as active; the % refers to the signal ratio). In a few lines: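 Heat shock element–beta-lactamase HeLa reporter cells; qHTS with compounds for 5 h at 37 C; detection by FRET substrate fluorescence after 2.5 h at RT.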
Assay [17] is described as follows: qHTS assay to identify small molecule antagonists of the estrogen receptor alpha (ER-alpha) signaling pathway using the BG1 cell line (AID 743080; calls by dose curve;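 note: BG1 cells stimulated with 17beta-estradiol alongside compound; nearly all actives have a fitted effect of over 25% in size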). In a few lines: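 Readout is ONE-Glo luminescence, taken 30 min at room temperature after reagent addition, preceded by a CellTiter-Fluor viability read; BG1-Luc-4E2 cells had received compound and 17beta-estradiol for 21.5 h at 37 C.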

Assay [18] can be described thus: qHTS assay to identify aromatase inhibitors - cell viability counter screen (AID 743084). Note: potency is the fitted concentration of half-maximal effect.

Sequence of Aryl hydrocarbon receptor (Homo sapiens) (P35869 whole entry, looked up): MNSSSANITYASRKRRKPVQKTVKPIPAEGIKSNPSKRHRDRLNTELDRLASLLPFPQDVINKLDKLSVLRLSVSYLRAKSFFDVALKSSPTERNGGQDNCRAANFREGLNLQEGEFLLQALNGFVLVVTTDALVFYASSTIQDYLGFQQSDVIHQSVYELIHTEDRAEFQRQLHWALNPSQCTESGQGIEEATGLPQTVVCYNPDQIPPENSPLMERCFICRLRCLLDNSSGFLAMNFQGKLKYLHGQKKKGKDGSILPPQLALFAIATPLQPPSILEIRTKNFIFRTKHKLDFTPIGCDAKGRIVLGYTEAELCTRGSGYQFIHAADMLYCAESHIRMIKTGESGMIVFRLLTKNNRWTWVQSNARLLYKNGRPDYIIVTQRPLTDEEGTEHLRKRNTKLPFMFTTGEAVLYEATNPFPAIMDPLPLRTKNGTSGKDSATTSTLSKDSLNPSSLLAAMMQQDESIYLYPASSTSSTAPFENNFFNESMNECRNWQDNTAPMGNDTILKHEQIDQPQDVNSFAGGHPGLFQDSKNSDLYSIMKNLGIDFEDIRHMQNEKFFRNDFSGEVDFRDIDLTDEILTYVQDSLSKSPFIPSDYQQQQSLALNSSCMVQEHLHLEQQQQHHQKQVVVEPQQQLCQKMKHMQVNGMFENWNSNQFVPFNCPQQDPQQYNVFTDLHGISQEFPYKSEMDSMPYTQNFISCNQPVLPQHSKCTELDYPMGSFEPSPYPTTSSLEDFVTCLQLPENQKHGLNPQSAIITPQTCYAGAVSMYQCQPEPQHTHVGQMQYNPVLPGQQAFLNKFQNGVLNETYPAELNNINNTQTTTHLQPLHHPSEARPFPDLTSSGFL
Sequence of Peroxisome proliferator-activated receptor gamma (Homo sapiens) (P37231 whole entry, looked up): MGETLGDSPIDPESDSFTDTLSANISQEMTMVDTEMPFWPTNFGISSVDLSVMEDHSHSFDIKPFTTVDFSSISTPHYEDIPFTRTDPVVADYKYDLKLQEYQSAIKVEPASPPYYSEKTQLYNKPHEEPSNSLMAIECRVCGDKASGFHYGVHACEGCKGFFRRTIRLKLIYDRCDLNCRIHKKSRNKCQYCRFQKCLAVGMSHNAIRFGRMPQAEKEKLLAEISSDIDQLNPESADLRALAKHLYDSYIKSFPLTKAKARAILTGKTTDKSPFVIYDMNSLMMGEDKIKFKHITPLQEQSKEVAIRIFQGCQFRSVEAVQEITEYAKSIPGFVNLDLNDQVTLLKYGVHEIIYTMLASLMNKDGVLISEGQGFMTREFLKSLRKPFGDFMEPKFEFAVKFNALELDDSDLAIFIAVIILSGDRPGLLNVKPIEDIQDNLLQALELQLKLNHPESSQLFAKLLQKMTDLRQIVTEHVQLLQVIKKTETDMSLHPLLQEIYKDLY
Sequence of Aromatase (Homo sapiens) (P11511 whole entry, looked up): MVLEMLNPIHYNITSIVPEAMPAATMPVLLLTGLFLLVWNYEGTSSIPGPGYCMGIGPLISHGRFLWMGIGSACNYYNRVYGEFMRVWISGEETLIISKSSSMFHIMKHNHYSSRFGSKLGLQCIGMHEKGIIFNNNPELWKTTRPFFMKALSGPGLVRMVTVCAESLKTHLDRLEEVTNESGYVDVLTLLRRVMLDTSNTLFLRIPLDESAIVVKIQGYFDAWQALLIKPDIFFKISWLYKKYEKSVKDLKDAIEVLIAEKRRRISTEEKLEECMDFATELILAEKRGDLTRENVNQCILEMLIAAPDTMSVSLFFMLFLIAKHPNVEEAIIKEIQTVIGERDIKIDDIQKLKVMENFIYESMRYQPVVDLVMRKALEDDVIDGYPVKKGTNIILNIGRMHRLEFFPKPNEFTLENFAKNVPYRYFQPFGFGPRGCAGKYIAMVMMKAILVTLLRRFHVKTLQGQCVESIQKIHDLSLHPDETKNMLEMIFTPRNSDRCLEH
Sequence of Estrogen receptor (Homo sapiens) (P03372 whole entry, looked up): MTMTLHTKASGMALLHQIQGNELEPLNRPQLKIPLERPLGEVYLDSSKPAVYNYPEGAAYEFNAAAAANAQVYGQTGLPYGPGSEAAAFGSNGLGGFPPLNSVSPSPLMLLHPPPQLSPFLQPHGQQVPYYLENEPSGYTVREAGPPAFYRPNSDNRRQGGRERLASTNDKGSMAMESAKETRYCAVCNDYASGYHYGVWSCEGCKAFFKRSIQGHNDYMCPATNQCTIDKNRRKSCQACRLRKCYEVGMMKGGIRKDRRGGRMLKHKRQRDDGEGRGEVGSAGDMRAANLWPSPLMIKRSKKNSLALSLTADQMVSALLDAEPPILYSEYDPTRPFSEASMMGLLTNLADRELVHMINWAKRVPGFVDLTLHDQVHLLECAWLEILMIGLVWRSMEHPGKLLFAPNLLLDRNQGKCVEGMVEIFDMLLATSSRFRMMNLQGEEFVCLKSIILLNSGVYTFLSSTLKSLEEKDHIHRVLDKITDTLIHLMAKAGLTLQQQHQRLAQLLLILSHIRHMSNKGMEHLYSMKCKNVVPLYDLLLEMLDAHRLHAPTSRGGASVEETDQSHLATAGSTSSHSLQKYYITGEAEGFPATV

On to `O=C1c2ccccc2C(=O)C1c1nc2ccccc2c(Br)c1O`, for which the Potency result in [1], in assay [2], in assay [4], in assay [5], in assay [6] and in assay [7] was “inactive” each time. In addition, the Potency entry (with Aromatase (Homo sapiens); in assay [9]; in assay [10]; in [11]; in [12]; in assay [14]) was “inactive” in each case. The Potency result in assay [15] and in assay [16] was “inactive” in each case. Also, the result in assay [3] was inactive. Besides, the Potency in [8] is 9.69 µM (active); in assay [13] it was 1.54 µM (active).

Turning to `CCC(C)COC(C)=O` (stereo unspecified), the Potency result in assay [1], in [2], in [4], in assay [5], in assay [6] and in assay [17] was “inactive” in each case. Further, the Potency result (in assay [7]; with Aromatase (Homo sapiens); in [18]; in assay [9]; in [12]; in assay [13]) was “inactive” each time. The Potency result in assay [14] was “inactive”. Moreover, in assay [3], the call was inactive.

Turning to `CC1(C)[C@H](C(=O)O)N2C(=O)C[C@H]2S1(=O)=O`, the Potency result in assay [1], in assay [2], in assay [4], in assay [5], in assay [6] and in [17] was “inactive” each time. Further, the Potency entry (in assay [7]; with Aromatase (Homo sapiens); in assay [18]; in assay [8]; in [9]; in [12]) was “inactive” each time. Also, the Potency result in assay [14], in [15] and in assay [16] was “inactive” in each case. Besides, the outcome in assay [3] was inactive.

As for `CC(=O)Oc1ccc([N+](=O)[O-])cc1CCl`, the Potency is 30.6 µM (active) in assay [1], 61.1 µM (active) in [7] and 27.3 µM (active) in [18]. In addition, the Potency result (in [2]; in assay [4]; in [5]; in [6]; in the assay with Aromatase (Homo sapiens); in [8]) was “inactive” each time. In addition, the Potency result in [10], in [12], in [15] and in [16] was “inactive” in each case. Further, the result in [3] was inactive.

As to `Cc1cc(C)cc(N)c1`, the Potency entry in [1], in assay [2], in assay [4], in assay [5], in [6] and in assay [17] was “inactive” each time. Moreover, the Potency entry (in assay [7]; with Aromatase (Homo sapiens); in assay [18]; in assay [8]; in [9]; in [11]) was “inactive” each time. Moreover, the Potency entry in assay [12], in assay [13], in assay [15] and in assay [16] was “inactive” in each case. Further, the compound was classed as inactive in [3].

As to `C=C(C)C(=O)OCCOCCOC(=O)C(=C)C`, the Potency result in assay [1], in assay [2], in [4], in assay [5], in assay [6] and in assay [17] was “inactive” each time. The Potency entry (in assay [7]; with Aromatase (Homo sapiens); in assay [18]; in assay [8]; in [9]; in assay [10]) was “inactive” throughout. Moreover, the Potency result in [12], in assay [14], in [15] and in assay [16] was “inactive” in each case. For the same compound, the compound was classed as inactive in [3].

Turning to `CCOC(=O)OC(C)OC(=O)[C@@H]1N2C(=O)[C@@H](NC(=O)[C@H](N)c3ccccc3)[C@H]2SC1(C)C` (stereo partly specified), the Potency result (in assay [1]; in assay [2]; in assay [4]; in assay [7]; in the assay with Aromatase (Homo sapiens); in assay [18]) was “inactive” each time. For the same compound, the Potency entry in assay [8], in assay [9], in [10], in assay [12], in [13] and in [14] was “inactive” each time. Further, the Potency result in assay [15] and in assay [16] was “inactive” in each case. For the same compound, the compound was classed as inactive in assay [3].

As to `O=c1cc(-c2ccccc2)oc2ccc3ccccc3c12`, the Potency result in assay [1], in [5], in [7], in assay [18], in [9] and in assay [11] was “inactive” throughout. For the same compound, the Potency was 9.69 µM (active) in assay [2]; 2.43 µM (active) in assay [6]; 13.7 µM (active) in the assay with Aromatase (Homo sapiens); 19.5 µM (active) in [12]; 24.5 µM (active) in assay [15]. Besides, the result in assay [3] was inactive.

Regarding `CC(C)(c1ccccc1)c1ccccc1`, the Potency result (in [1]; in assay [2]; in assay [4]; in [7]; with Aromatase (Homo sapiens); in assay [8]) was “inactive” each time. For the same compound, the Potency entry in assay [9], in assay [10], in [12], in assay [13], in assay [14] and in assay [15] was “inactive” in each case. Moreover, the Potency result in assay [16] is “inactive”. Further, the call in assay [3] was inactive.
